From PubChem BioAssay
Active and inactive are the calls of the source.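 The calls were made as follows, unless noted: active = fluorescence slope higher than the sample average by over 3 SD (cut at about -0.22 in these data, passing the limit was not always enough); inactive = the rest.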

Key:
[1] = inhibitors of TNFa-induced NFkB p65 translocation, primary screen, imaging, HUVEC, MLSMR starter and 10KST1 sets (AID 438;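 active = inhibition above 20% together with a positive visual image hit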;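 also: compound added about 3h40 before a 20 min TNFalpha stimulation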;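 as to inhibition: signal is the nuclear over cytoplasmic p65 intensity ratio per well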); settings: HUVEC TNFa-induced p65 nuclear translocation; cell count: measured here: nuclei count (cytotoxicity indicator), at 2.08 µM; inhibition: at 2 µM, stronger effect = higher value, 0% TNFa-plus-vehicle, 100% no-TNFa wells
[2] = inhibitors of mutant huntingtin aggregation, primary screen, imaging, exon1htt(103Q)mCFP cells, high-content imaging (AID 483;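 active = visual image review flags a hit and inhibition of aggregation exceeds 20%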;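 also: compound exposure lasted 3 days before fixation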;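 as to nuclei count: percent of the per-plate median nuclei count of sample wells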); settings: exon1htt(103Q)mCFP cell line, aggregate imaging, at 2 µM; inhibition of aggregation: stronger effect = higher value; nuclei count: measured here: cell count, toxicity
[3] = inhibitors of E-selectin induction by TNFa, primary screen, imaging, HUVEC, immunofluorescence, MLSMR starter and 10KST1 sets (AID 487;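 active = visually confirmed hit in the image check and inhibition above 20%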;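 as to inhibition: signal is fraction of cell area covered by stained E-selectin grains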;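 as to nuclei count: 100% = median nuclei count of all wells on the same plate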); settings: HUVEC TNFalpha-induced E-selectin immunofluorescence imaging, at 2 µM; inhibition: stronger effect = higher value; nuclei count: measured here: cell number, toxicity
[4] = target: Voltage-gated potassium channel subunit beta-2 (Rattus norvegicus) (UniProt P62483); experiment: KvBeta enzyme negative modulators, primary screen, biochemical, NADPH fluorescence (AID 622); settings: recombinant KvBeta, 4-cyanobenzaldehyde reduction, at 10 µM, stronger effect = higher value;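 also: slope of raw intensity against log time taken from 70 to 1610 s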
Chain of Voltage-gated potassium channel subunit beta-2 (Rattus norvegicus) (P62483 whole entry, looked up): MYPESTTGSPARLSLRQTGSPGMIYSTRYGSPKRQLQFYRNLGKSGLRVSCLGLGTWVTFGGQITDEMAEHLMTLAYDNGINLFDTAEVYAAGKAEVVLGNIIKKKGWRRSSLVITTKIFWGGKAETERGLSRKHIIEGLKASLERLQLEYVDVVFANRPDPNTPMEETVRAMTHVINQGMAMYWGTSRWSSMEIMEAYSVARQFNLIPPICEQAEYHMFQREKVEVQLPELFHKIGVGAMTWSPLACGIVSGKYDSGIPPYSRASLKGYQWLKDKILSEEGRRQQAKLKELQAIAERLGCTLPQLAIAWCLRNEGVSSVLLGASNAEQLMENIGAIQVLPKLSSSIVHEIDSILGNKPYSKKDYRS

[5] = target: Voltage-gated potassium channel subunit beta-2 (Rattus norvegicus) (UniProt P62483); experiment: KvBeta positive modulators, primary screen, biochemical, NADPH fluorescence (AID 623;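 active = NADPH fluorescence slope more negative than the mean of all samples by about 3 SD, 99.7% confidence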;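 also: fluorescence intensity change per second fitted from 20 to 320 s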); settings: Recombinant KvBeta, NADPH fluorescence decrease slope, 10 min; at 10 µM; stronger effect = lower value
[6] = target: Alpha-2C adrenergic receptor (Homo sapiens) (UniProt P18825); experiment: modulators of alpha2C/GIRK thallium flux, primary screen, cell-based, HEK293 alpha2C/GIRK1/2 (AID 624;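 active = fluorescence slope after compound addition differing from the mean of all screened samples at 99.7% confidence, in either direction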;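 also: slope of fluorescence ratio to pre-addition baseline per second over 15 to 24 s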); settings: thallium flux BTC fluorescence, at 10 µM, actives lie on both sides
Chain of Alpha-2C adrenergic receptor (Homo sapiens) (P18825 whole entry, looked up): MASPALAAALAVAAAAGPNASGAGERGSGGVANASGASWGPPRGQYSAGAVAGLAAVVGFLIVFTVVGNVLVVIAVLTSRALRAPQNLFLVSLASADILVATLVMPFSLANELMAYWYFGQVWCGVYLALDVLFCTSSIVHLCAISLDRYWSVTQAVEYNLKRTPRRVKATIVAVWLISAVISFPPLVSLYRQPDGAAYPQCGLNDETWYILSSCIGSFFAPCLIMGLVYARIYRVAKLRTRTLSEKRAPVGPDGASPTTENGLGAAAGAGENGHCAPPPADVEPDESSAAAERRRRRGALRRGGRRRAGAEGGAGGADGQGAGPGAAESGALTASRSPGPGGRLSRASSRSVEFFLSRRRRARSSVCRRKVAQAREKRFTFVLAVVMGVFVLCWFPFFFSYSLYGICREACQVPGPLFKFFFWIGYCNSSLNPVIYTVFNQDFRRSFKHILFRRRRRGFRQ

[7] = inhibitors of Sendai virus-induced IRF3 signaling, primary screen, TLR/RLR signaling modifier project, cell-based, Sendai virus stimulus, luciferase, 10K MLSCN set (AID 602276;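 active = inhibition at or above 50% at 10 µM; inactive = inhibition below 50%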;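 also: firefly luciferase from ISG56 promoter only with Renilla not read in this screen; 0% = Sendai virus plus DMSO and 100% = medium plus DMSO without virus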); settings: HEK293 RL24 IRF3 luciferase reporter, at 10 µM, stronger effect = higher value
[8] = inhibitors of poly I:C-induced TLR3 signaling, primary screen, cell-based, poly I:C stimulus, luciferase, 10K MLSCN set (AID 602277;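 active = inhibition of the reporter signal at or above 50%; inactive = inhibition below 50%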); settings: HEK293-TLR3 RL24 IRF3 luciferase reporter, at 10 µM, stronger effect = higher value

COc1ccc(OC)c(-c2nnc(SCC(=O)NC3CCCCC3)o2)c1
cell count [1]: 738 | inhibition [1]: 2.1% (inactive) | inhibition of aggregation [2]: 13.9% (inactive) | nuclei count [2]: 97.8% | inhibition [3]: -24.5% (inactive) | nuclei count [3]: 114% | fluorescence slope [4]: -0.574 (inactive) | NADPH fluorescence slope [5]: -1.4e-05 (inactive) | slope [6]: 0.00689 (inactive) | inhibition [7]: -17.4% (inactive) | inhibition [8]: 0.755% (inactive)

CCOC(=O)C1=C(C)NC(C)=C(C(=O)OCC)C1c1cc(N)ccc1OC(F)F
cell count [1]: 181 | inhibition [1]: -11% (inactive) | inhibition of aggregation [2]: 22.6% (inactive) | nuclei count [2]: 83.8% | inhibition [3]: -12.2% (inactive) | nuclei count [3]: 96.5% | fluorescence slope [4]: -0.445 (inactive) | NADPH fluorescence slope [5]: 4.3e-05 (inactive) | slope [6]: 0.00592 (inactive) | inhibition [7]: 8.52% (inactive) | inhibition [8]: 28.4% (inactive)

Clc1ss/c(=N\c2ccccn2)c1Cl
cell count [1]: 623 | inhibition [1]: -6.5% (inactive) | inhibition of aggregation [2]: -1.1% (inactive) | nuclei count [2]: 112% | inhibition [3]: -39.9% (inactive) | nuclei count [3]: 124% | fluorescence slope [4]: -0.483 (inactive) | NADPH fluorescence slope [5]: -0.000216 (inactive) | slope [6]: 0.0043 (inactive) | inhibition [7]: -8.89% (inactive) | inhibition [8]: -24% (inactive)

CN(CCc1ccccn1)c1ncnc2[nH]ncc12
cell count [1]: 591 | inhibition [1]: 8.1% (inactive) | inhibition of aggregation [2]: -1.4% (inactive) | nuclei count [2]: 71.8% | inhibition [3]: 55.8% (active) | nuclei count [3]: 63.8% | fluorescence slope [4]: -0.325 (inactive) | NADPH fluorescence slope [5]: -3.6e-05 (inactive) | slope [6]: 0.0053 (inactive) | inhibition [7]: -24.6% (inactive) | inhibition [8]: -53.4% (inactive)

OC(CN1CCN(c2ccccc2)CC1)c1ccc2c(c1)CCN2 (centres undefined)
cell count [1]: 604 | inhibition [1]: -1.6% (inactive) | inhibition of aggregation [2]: 9.3% (inactive) | nuclei count [2]: 82.3% | inhibition [3]: -60.6% (inactive) | nuclei count [3]: 108% | fluorescence slope [4]: -0.571 (inactive) | NADPH fluorescence slope [5]: -2.8e-05 (inactive) | slope [6]: 0.00657 (inactive) | inhibition [7]: 6.89% (inactive) | inhibition [8]: 32.4% (inactive)

COC(C)(C)c1cc(C(C)(C)C)nc(N)n1
cell count [1]: 433 | inhibition [1]: 12% (inactive) | inhibition of aggregation [2]: 9.5% (inactive) | nuclei count [2]: 103% | inhibition [3]: -28.8% (inactive) | nuclei count [3]: 129% | fluorescence slope [4]: -0.385 (inactive) | NADPH fluorescence slope [5]: -7.8e-05 (inactive) | slope [6]: 0.00615 (inactive) | inhibition [7]: 6.59% (inactive) | inhibition [8]: 24.6% (inactive)

Nc1nc(SCc2nc3scc(-c4cccs4)c3c(=O)[nH]2)n[nH]1
cell count [1]: 473 | inhibition [1]: 3.8% (inactive) | inhibition of aggregation [2]: 10.7% (inactive) | nuclei count [2]: 103% | inhibition [3]: -112% (inactive) | nuclei count [3]: 116% | fluorescence slope [4]: -0.432 (inactive) | NADPH fluorescence slope [5]: 8.2e-06 (inactive) | slope [6]: 0.00447 (inactive) | inhibition [7]: 1.51% (inactive) | inhibition [8]: 4.54% (inactive)

Cc1cccc(Nc2ncc3c(n2)CC(c2ccco2)CC3=O)c1 (centres undefined)
cell count [1]: 386 | inhibition [1]: -1% (inactive) | inhibition of aggregation [2]: -7% (inactive) | nuclei count [2]: 84.1% | inhibition [3]: -29% (inactive) | nuclei count [3]: 187% | fluorescence slope [4]: -0.378 (inactive) | NADPH fluorescence slope [5]: -1.7e-05 (inactive) | slope [6]: 0.003 (inactive) | inhibition [7]: -2.61% (inactive) | inhibition [8]: -12.4% (inactive)

N#Cc1c2n(c(=S)n(-c3ccccn3)c1=O)CCCCC2
cell count [1]: 588 | inhibition [1]: -26.4% (inactive) | inhibition of aggregation [2]: -14.8% (inactive) | nuclei count [2]: 111% | inhibition [3]: -117% (inactive) | nuclei count [3]: 144% | fluorescence slope [4]: -0.477 (inactive) | NADPH fluorescence slope [5]: -4.9e-05 (inactive) | slope [6]: 0.00579 (inactive) | inhibition [7]: -7.7% (inactive) | inhibition [8]: 11% (inactive)

O=C(CSc1nc(-c2ccco2)cc(C(F)(F)F)n1)NCCCn1ccnc1
cell count [1]: 674 | inhibition [1]: -1.9% (inactive) | inhibition of aggregation [2]: 2.9% (inactive) | nuclei count [2]: 119% | inhibition [3]: -43.1% (inactive) | nuclei count [3]: 113% | fluorescence slope [4]: -0.537 (inactive) | NADPH fluorescence slope [5]: 2.4e-05 (inactive) | slope [6]: 0.0076 (inactive) | inhibition [7]: -4.59% (inactive) | inhibition [8]: 13.6% (inactive)

O=C(Cn1nnc(-c2ccc(CN3CCOCC3)cc2)n1)NC1CCCCC1
cell count [1]: 447 | inhibition [1]: 0.3% (inactive) | inhibition of aggregation [2]: 7.3% (inactive) | nuclei count [2]: 108% | inhibition [3]: -20.9% (inactive) | nuclei count [3]: 118% | fluorescence slope [4]: -0.584 (inactive) | NADPH fluorescence slope [5]: -4.1e-05 (inactive) | slope [6]: 0.0043 (inactive) | inhibition [7]: 14% (inactive) | inhibition [8]: 9.43% (inactive)

O=C1CN(c2nc3ccccc3n3cnnc23)CC(=O)N1CCc1ccccc1
cell count [1]: 662 | inhibition [1]: 10% (inactive) | inhibition of aggregation [2]: -13% (inactive) | nuclei count [2]: 112% | inhibition [3]: -66% (inactive) | nuclei count [3]: 116% | fluorescence slope [4]: -0.588 (inactive) | NADPH fluorescence slope [5]: -6.3e-05 (inactive) | slope [6]: 0.00474 (inactive) | inhibition [7]: 6.8% (inactive) | inhibition [8]: 9.78% (inactive)

CCOC(=O)c1ccc(NC(=O)c2ccc(NS(C)(=O)=O)cc2)cc1
cell count [1]: 473 | inhibition [1]: -4.3% (inactive) | inhibition of aggregation [2]: 8.8% (inactive) | nuclei count [2]: 95.3% | inhibition [3]: 32.9% (inactive) | nuclei count [3]: 95.1% | fluorescence slope [4]: -0.401 (inactive) | NADPH fluorescence slope [5]: 4e-05 (inactive) | slope [6]: 0.00834 (inactive) | inhibition [7]: 6.57% (inactive) | inhibition [8]: 11.9% (inactive)

COC(=O)C1=C(C)NC(C)=C(C(=O)OC)C1C1CC=CCC1 (centres undefined)
cell count [1]: 377 | inhibition [1]: 1.7% (inactive) | inhibition of aggregation [2]: 24.3% (inactive) | nuclei count [2]: 91.2% | inhibition [3]: 32.4% (inactive) | nuclei count [3]: 93.7% | fluorescence slope [4]: -0.456 (inactive) | NADPH fluorescence slope [5]: 8.7e-05 (inactive) | slope [6]: 0.00547 (inactive) | inhibition [7]: 8.91% (inactive) | inhibition [8]: 22.8% (inactive)
